Experimental findings from PubChem BioAssay (Tox21) are described below.

Inconclusive results are not listed. The source made the active and inactive calls. Unless noted, calls follow the shape of the full dose curve.

The nature of experiment [1]: Nuclear factor erythroid 2-related factor 2/antioxidant responsive element (Nrf2/ARE) small molecule agonists: qHTS cell viability counter screen in human keratinocytes (AID 1919968; active = well fitted curve in the direction sought with a large enough effect in the repeat runs; an effect the other way counts as inactive or inconclusive; also: nearly all actives have a fitted effect of over 55% in size). The method, boiled down:
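KeratinoSens cells (HaCaT keratinocytes stably carrying an ARE-luciferase reporter) were seeded at 1,500 cells/well and rested 5 h at 37 C/5% CO2. They were then exposed to compounds in DMSO for 23 h. Viability was read by CellTiter-Fluor fluorescence after 1 h.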
On the technique in general: In qHTS, concentration-response curves come from the screen itself.

Experiment [2] is described as follows: Nuclear factor erythroid 2-related factor 2/antioxidant responsive element (Nrf2/ARE) small molecule agonists: luciferase reporter gene qHTS assay in human keratinocytes (AID 1919969; also: nearly all actives have a fitted effect of over 35% in size). (In general: Reporter assays use an easily measured gene product as a stand-in for the process of interest.)
For experiment [3], the target named is Gonadotropin-releasing hormone receptor (Homo sapiens) (UniProt P30968). In words: Human gonadotropin-releasing hormone receptor (GnRHR) small molecule agonists, calcium flux assay in GnRHR-HEK293 cells (AID 1920063). Also: nearly all actives have a fitted effect of over 35% in size. A digest of the protocol: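 HEK293 cells stably expressing human GnRHR were plated 18 h at 37 °C, loaded with calcium dye 1 h at 37 °C, then given compound in agonist mode; fluorescence (Ex/Em 480/540) read kinetically for 3 min at 1 s intervals.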

Experiment [4] has as its target KiSS-1 receptor (Homo sapiens) (UniProt Q969F8). Nature of the experiment: Human kisspeptin (KISS1R) small molecule agonists, calcium flux assay in KISS1R-HEK293 cells (AID 1920064; active = well fitted curve in the direction sought with a large enough effect in the repeat runs; an effect the other way counts as inactive or inconclusive). The method, boiled down:
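HEK293 cells stably expressing human KISS1R were plated 18 h at 37 °C, loaded with calcium dye for 1 h at 37 °C, then given compound by pin tool. Fluorescence (Ex/Em 480/540) was read kinetically for 3 min.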
A general note: Calcium assays in cells follow changes in intracellular calcium, usually with a dye or a luminescent sensor.

Experiment [5] is described as follows: G protein-coupled receptor (GPCR) small molecule agonists, calcium flux assay: HEK293 wild type cell line counter screen (AID 1920065). The method, boiled down:
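Cells were plated and cultured 18 h at 37 C/5% CO2, then loaded with calcium dye for 1 h at 37 C. Compounds in DMSO were pin-transferred in agonist mode, and fluorescence (Ex/Em 480/540) was read kinetically for 3 min at 1 s intervals.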

A short description of experiment [6]: p53 small molecule agonists, cell-based qHTS assay with human liver microsomes (AID 1963577).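 Also: p53 response element beta-lactamase reporter cells with liver microsomes plus NADPH.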 The method, boiled down: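 Metabolically competent format: test substances, human liver microsomes and NADPH (both 0.5 mg/mL final) incubated with p53RE-bla cells 16 h at 37 C. Beta-lactamase reporter signal then quantified by fluorescence.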
A short description of experiment [7]: p53 small molecule agonists, cell-based qHTS assay with rat liver microsomes (AID 1963578). The method, boiled down:
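Each plate received p53RE-bla cells, then compound, then rat liver microsomes and NADPH (both 0.5 mg/mL final). Plates were held 16 h at 37 C, and beta-lactamase activity was detected with LiveBLAzer over 2 h.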

The nature of experiment [8]: p53 small molecule agonists, cell-based qHTS assay with human liver microsomes: qHTS cell viability counter screen (AID 1963579). Also: nearly all actives have a fitted effect of over 45% in size. A digest of the protocol: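 Tox21 library compounds, delivered from DMSO stocks, were tested on p53RE-bla cells together with 0.5 mg/mL human liver microsomes and 0.5 mg/mL NADPH (final) over 16 h at 37 C; CellTiter-Glo luminescence served as the cytotoxicity measure.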

Experiment [9] can be described thus: p53 small molecule agonists, cell-based qHTS assay with rat liver microsomes: qHTS cell viability counter screen (AID 1963580). Also: nearly all actives have a fitted effect of over 45% in size. The method, boiled down:
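In HCT-116 cells carrying a p53 response element-bla reporter, compounds were metabolically activated in situ by rat liver microsomes with NADPH over 16 h. Cell ATP content then served as the cytotoxicity measure.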

Experiment [10] is described as follows: p53 small molecule agonists, cell-based qHTS assay: qHTS cell viability counter screen (AID 1963581). Also: nearly all actives have a fitted effect of over 45% in size. The method, boiled down:
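p53RE-bla HCT-116 cells were exposed to compounds for 16 h at 37 C; after the beta-lactamase FRET read in the same wells, CellTiter-Glo was added and luminescence (intracellular ATP) read after 30 min at room temperature.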

Experiment [11] can be described thus: p53 small molecule agonists, cell-based qHTS assay (AID 1963582; active = well fitted activation curve with a large enough effect in the signal ratio in the repeat runs, not every such curve was filed as active; the % refers to the signal ratio). The method, boiled down:
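p53RE-bla beta-lactamase reporter cells rested 5 h at 37 C/5% CO2, then received compounds in DMSO by pin transfer and were incubated 16 h at 37 C. LiveBLAzer B/G FRET substrate was loaded for 2 h at room temperature before fluorescence reading.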

A short description of experiment [12]: cAMP Responsive Elements (CRE) small molecule agonists, cell-based qHTS assay (AID 1963590). A digest of the protocol: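 CRE-bla HEK 293T cells in DMEM with 10% dialyzed FBS, NEAA, pyruvate and 25 mM HEPES were plated 18 h at 37 C/5% CO2, then exposed to compounds in DMSO for 3 h before LiveBLAzer B/G FRET substrate addition.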
Experiment [13] in a line: cAMP Responsive Elements (CRE) small molecule antagonists, cell-based qHTS assay (AID 1963591; active = well fitted inhibition curve with a large enough effect in the signal ratio in the repeat runs, not every such curve was filed as active; the % refers to the signal ratio). The method, boiled down: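 CRE-bla HEK293T cells were plated 18 h at 37 °C/5% CO2, pinned with compound in DMSO, then stimulated with NKH477 at 0.25 uM final for 3 h. LiveBLAzer B/G FRET substrate was added and plates incubated 2 h at room temperature.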
The target of experiment [14] is Beta-2 adrenergic receptor (Homo sapiens) (UniProt P07550). Nature of the experiment: Adrenergic beta2 receptor (ADRB2) small molecule antagonists, cell-based qHTS assay (AID 1963592). Also: series mostly up to about 92 µM; nearly all actives have a fitted effect of over 50% in size. The method, boiled down: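 Cells (CHO, stable ADRB2 overexpression) incubated 18-20hr at 37C; compounds added from DMSO; agonist mix (1nM isoproterenol, 100uM IBMX, 25uM Ro-20-1724) added; 0.5hr RT; d2-cAMP and anti-cAMP-cryptate added; 1hr RT; 665/615 nm read.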

In experiment [15] the target is D(2) dopamine receptor (Homo sapiens) (UniProt P14416). In words: Dopamine D2 receptor (DRD2) small molecule agonists, cell-based qHTS assay (AID 1963594). Also: nearly all actives have a fitted effect of over 35% in size. A digest of the protocol: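 HEK293 cells stably expressing DRD2 were cultured 24 h at 37 C, then given Ro20-1724 (0.1 mM final) and compounds for 10 min at room temperature. NKH477 (200nM) was then added for 30 min. cAMP was read by HTRF.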

Experiment [16] has the same target. Nature of the experiment: Dopamine D2 receptor (DRD2) small molecule antagonists, cell-based qHTS assay (AID 1963595; active = well fitted inhibition curve with a large enough effect in the signal ratio in the repeat runs, with a control signal flat; the % refers to the signal ratio). A digest of the protocol: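 Cells were plated and grown for 24 h at 37 °C. Ro20-1724 (0.1 mM final) went in first, then compound for 10 min. NKH477 (200 nM) with quinpirole (12 nM) followed for 30 min at RT, then HTRF detection reagents for 1 h.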

The target in experiment [17] is 5-hydroxytryptamine receptor 2A (Homo sapiens) (UniProt P28223). Nature of the experiment: 5-hydroxytryptamine receptor 2A (HTR2A) small molecule agonists, cell-based qHTS assay (AID 1963587). Also: nearly all actives have a fitted effect of over 30% in size. Also: potency is read from the fitted curve at half-maximal effect. A digest of the protocol:
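HTR2A-CHO cells, plated 18 h at 37 C/5% CO2, dye-loaded 1 h at 37 C; compounds in DMSO added by pin tool (agonist mode). Intracellular calcium flux read as kinetic fluorescence on FDSS over 2 min at 1 s intervals.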

Experiment [18] deals with Muscarinic acetylcholine receptor M1 (Homo sapiens) (UniProt P11229). In words: Cholinergic receptor muscarinic 1 (CHRM1) small molecule antagonists, cell-based qHTS assay (AID 1963588). Also: nearly all actives have a fitted effect of over 40% in size. A digest of the protocol:
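CHRM1-CHO calcium-flux assay, antagonist mode. Cells were seeded 18 h, dye-loaded 1 h at 37 C and given compound for 5 min at RT, then acetylcholine was added at 50nM. FDSS fluorescence was read 3 min; 15 concentrations, three runs.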

For experiment [19] the target is unchanged. Nature of the experiment: Cholinergic receptor muscarinic 1 (CHRM1) small molecule agonists, cell-based qHTS assay (AID 1963589). Also: nearly all actives have a fitted effect of over 35% in size. The method, boiled down:
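CHO cells stably expressing human CHRM1, seeded 18 h at 37 C/5% CO2, dye-loaded 1 h at 37 C, then given compound in agonist mode; intracellular calcium fluorescence read kinetically at 1 s intervals. Fifteen concentrations, three independent runs.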

In experiment [20] the target is 5-hydroxytryptamine receptor 2A (Homo sapiens) (UniProt P28223). Nature of the experiment: 5-hydroxytryptamine receptor 2A (HTR2A) small molecule antagonists, cell-based qHTS assay (AID 1963586). Also: nearly all actives have a fitted effect of over 45% in size. A digest of the protocol:
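Antagonist-mode intracellular calcium assay: DOI (4 nM) added after 5 min compound pre-incubation at room temperature to dye-loaded HTR2A-CHO cells. Fluorescence followed for 3 min, sampled every second.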

D(2) dopamine receptor (Homo sapiens), sequence (P14416 whole entry, looked up): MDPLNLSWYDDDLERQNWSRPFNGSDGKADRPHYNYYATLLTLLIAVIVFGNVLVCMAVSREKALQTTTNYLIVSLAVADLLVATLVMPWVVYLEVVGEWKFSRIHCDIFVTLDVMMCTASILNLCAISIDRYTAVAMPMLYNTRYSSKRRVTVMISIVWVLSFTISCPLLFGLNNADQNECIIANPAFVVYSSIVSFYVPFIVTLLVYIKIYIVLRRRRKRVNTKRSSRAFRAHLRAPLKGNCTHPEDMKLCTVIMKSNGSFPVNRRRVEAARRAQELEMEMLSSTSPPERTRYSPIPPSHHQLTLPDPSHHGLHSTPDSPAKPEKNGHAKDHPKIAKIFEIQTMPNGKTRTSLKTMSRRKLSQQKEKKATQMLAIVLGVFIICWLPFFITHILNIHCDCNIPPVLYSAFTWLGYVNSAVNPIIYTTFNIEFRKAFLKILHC
KiSS-1 receptor (Homo sapiens), sequence (Q969F8 whole entry, looked up): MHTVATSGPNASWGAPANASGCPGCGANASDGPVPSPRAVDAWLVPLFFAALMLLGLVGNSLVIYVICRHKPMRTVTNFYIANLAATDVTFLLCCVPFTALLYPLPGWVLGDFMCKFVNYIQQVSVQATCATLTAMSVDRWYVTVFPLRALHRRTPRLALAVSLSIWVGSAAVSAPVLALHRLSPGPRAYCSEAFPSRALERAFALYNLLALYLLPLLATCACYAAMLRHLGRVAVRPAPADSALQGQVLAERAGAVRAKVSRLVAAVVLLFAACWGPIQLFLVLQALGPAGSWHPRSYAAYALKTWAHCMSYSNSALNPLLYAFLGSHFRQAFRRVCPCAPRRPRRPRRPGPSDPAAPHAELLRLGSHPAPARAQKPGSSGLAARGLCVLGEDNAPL
Gonadotropin-releasing hormone receptor (Homo sapiens), sequence (P30968 whole entry, looked up): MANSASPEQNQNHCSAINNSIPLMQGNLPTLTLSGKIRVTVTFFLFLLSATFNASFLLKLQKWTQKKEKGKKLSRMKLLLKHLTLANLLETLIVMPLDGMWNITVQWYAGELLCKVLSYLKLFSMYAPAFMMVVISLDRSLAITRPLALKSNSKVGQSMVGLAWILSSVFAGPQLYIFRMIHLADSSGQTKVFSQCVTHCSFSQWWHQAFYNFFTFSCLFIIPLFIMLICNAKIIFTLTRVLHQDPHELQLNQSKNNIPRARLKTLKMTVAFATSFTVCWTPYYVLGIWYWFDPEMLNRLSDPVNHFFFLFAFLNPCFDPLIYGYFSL
Beta-2 adrenergic receptor (Homo sapiens), sequence (P07550 whole entry, looked up): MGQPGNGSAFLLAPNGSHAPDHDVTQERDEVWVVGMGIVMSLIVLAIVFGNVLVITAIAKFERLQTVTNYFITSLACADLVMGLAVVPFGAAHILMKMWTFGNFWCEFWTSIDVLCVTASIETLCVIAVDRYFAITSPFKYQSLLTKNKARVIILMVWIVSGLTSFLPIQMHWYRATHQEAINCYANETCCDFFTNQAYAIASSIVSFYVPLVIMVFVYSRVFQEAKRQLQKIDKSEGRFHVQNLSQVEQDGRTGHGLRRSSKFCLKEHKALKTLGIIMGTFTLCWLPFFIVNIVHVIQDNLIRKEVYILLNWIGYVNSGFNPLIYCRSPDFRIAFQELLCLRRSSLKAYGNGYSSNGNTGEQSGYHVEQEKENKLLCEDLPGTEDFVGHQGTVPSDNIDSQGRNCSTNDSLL
Muscarinic acetylcholine receptor M1 (Homo sapiens), sequence (P11229 whole entry, looked up): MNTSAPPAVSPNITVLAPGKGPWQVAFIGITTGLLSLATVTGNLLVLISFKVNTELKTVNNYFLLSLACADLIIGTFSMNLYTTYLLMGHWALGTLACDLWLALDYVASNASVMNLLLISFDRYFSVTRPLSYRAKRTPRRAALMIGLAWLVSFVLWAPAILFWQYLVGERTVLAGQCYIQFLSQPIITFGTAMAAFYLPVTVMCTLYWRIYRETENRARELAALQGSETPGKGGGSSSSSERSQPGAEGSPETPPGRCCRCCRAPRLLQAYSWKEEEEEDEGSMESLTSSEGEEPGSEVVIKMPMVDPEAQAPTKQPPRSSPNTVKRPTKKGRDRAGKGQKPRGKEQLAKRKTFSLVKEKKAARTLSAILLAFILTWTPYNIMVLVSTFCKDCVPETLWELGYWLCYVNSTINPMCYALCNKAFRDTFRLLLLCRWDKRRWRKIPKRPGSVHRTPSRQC
5-hydroxytryptamine receptor 2A (Homo sapiens), sequence (P28223 whole entry, looked up): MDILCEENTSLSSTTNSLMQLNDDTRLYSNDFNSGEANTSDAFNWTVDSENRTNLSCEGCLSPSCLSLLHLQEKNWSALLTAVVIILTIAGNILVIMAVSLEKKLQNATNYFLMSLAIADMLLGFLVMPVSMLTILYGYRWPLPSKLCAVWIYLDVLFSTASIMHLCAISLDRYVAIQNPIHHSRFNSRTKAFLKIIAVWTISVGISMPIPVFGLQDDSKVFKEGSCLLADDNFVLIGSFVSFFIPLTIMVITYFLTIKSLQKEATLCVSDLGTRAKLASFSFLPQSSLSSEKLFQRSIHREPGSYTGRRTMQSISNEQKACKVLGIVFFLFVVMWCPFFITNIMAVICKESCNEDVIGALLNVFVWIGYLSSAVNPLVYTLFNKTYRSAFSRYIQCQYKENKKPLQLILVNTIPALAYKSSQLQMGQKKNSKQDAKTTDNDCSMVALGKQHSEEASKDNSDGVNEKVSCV

Turning to `O=[N+]([O-])c1cc([As](=O)(O)O)ccc1O`, the Potency result in [1], in [2], in [3], in experiment [4], in experiment [5] and in [6] was “inactive” in each case. Besides, the Potency result in experiment [7], in experiment [8], in experiment [9], in experiment [10], in experiment [11] and in experiment [12] was “inactive” throughout. In addition, the Potency result in [13], in [14], in experiment [15] and in experiment [16] was “inactive” each time.

In the case of `CN(C)CCc1c[nH]c2cccc(OP(=O)(O)O)c12`, the Potency entry in [1], in experiment [2], in [3], in [4], in [5] and in experiment [6] was “inactive” in each case. The Potency result in [7], in [8], in [9], in experiment [10], in experiment [11] and in experiment [18] was “inactive” in each case. Besides, the Potency result in experiment [19], in [12], in experiment [13], in [14], in [15] and in [16] was “inactive” in each case. Moreover, in experiment [17], the Potency is 85.5 nM (active).

In the case of `CCCCC(CC)COC(=O)c1c(Br)c(Br)c(Br)c(Br)c1C(=O)OCC(CC)CCCC` (configuration not stated), the Potency result in experiment [1], in experiment [2], in [3], in experiment [4], in experiment [5] and in experiment [6] was “inactive” each time. The Potency entry in experiment [7], in experiment [8], in [9], in [10], in experiment [11] and in experiment [17] was “inactive” each time. Besides, the Potency result in experiment [18], in [19], in [12], in experiment [13], in experiment [14] and in [16] was “inactive” in each case.

On to `O=S(=O)(c1ccc(O)cc1)c1ccc(O)cc1`, for which the Potency result in experiment [1], in experiment [2], in [3], in [4], in [5] and in experiment [6] was “inactive” throughout. The Potency entry in experiment [7], in experiment [8], in experiment [9], in [10], in [11] and in [17] was “inactive” throughout. The Potency entry in experiment [18], in experiment [19], in [12], in [13], in experiment [14] and in [16] was “inactive” in each case.

With `CC(C)(c1ccccc1)c1cc(-n2nc3ccccc3n2)c(O)c(C(C)(C)c2ccccc2)c1`, the Potency entry in [1], in experiment [2], in [3], in [4], in [5] and in experiment [6] was “inactive” in each case. Moreover, the Potency result in experiment [7], in experiment [8], in [9], in [10], in experiment [11] and in [20] was “inactive” throughout. The Potency entry in [18], in experiment [19], in experiment [12], in experiment [13], in experiment [14] and in experiment [16] was “inactive” each time.

In the case of `[N-]=[N+]=[N-]`, the Potency result in [1], in [2], in [3], in [4], in experiment [5] and in [6] was “inactive” in each case. Also, the Potency result in experiment [7], in experiment [8], in [9], in experiment [10], in experiment [20] and in experiment [17] was “inactive” in each case. For the same molecule, the Potency result in experiment [18], in experiment [19], in experiment [12], in experiment [13], in experiment [14] and in experiment [15] was “inactive” in each case. For the same molecule, in [16], the Potency entry was “inactive”.

With `CC(C)C(=O)OCC(C)(C)C(OC(=O)C(C)C)C(C)C` (configuration not stated), the Potency result in [1], in [2], in [3], in [4], in experiment [5] and in [6] was “inactive” throughout. Also, the Potency entry in experiment [7], in [8], in experiment [9], in experiment [10], in experiment [20] and in experiment [17] was “inactive” throughout. The Potency result in [18], in experiment [19], in experiment [12], in [13], in experiment [14] and in [15] was “inactive” throughout. In addition, the Potency result in experiment [16] was “inactive”.
